# Experimental data reported in PubChem BioAssay (NCATS).
# Inconclusive results are not listed. A call without a number means that no potency is given here. Calls of active or inactive are those of the source. Unless noted, the call rests on the fitted dose curve; in most records, active means well fitted curve in the direction sought with a large enough effect; inconclusive means small, poorly fitted or top-dose-only effect, or another doubt; inactive means no such curve, though single readings can be large; an effect the other way counts as inactive or inconclusive.
# Tests used:
# [1] = NS1 protein of Zika virus - qHTS assay to identify small molecule inhibitors in human HEK 293 cells (AID 1347053); further: series mostly up to about 46 µM; nearly all actives have a fitted effect of over 55% in size
# In short: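 HEK 293; 20 h pre-culture, 37 C/5% CO2; cpd 1 h pre-infection; ZIKV MR766, MOI = 0.5, 24 h, 37 C; TR-FRET NS1 readout (two anti-NS1 Abs); norm. to no-virus vs infected.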
# [2] = qHTS for Inhibitors of the Functional Ribonucleoprotein Complex (vRNP) of Lassa (LASV) Arenavirus: LASV Primary Screen - GLuc reporter signal (AID 1347082; calls by dose curve; tested in HEK293 reporter line; further: series mostly up to about 57 µM; nearly all actives have a fitted effect of over 60% in size)
# [3] = qHTS for Inhibitors of the Functional Ribonucleoprotein Complex (vRNP) of Lassa (LASV) Arenavirus: Viability assay - alamar blue signal for LASV Primary Screen (AID 1347083; calls by dose curve; tested in HEK293 reporter line; further: series mostly up to about 57 µM; nearly all actives have a fitted effect of over 80% in size)
# [4] = qHTS for Inhibitors of the Functional Ribonucleoprotein Complex (vRNP) of Lymphocytic Choriomeningitis Arenaviruses (LCMV): Viability assay - alamar blue signal for LCMV Primary Screen (AID 1347085; calls by dose curve; tested in HEK293 reporter line; further: series mostly up to about 57 µM; nearly all actives have a fitted effect of over 80% in size)
# [5] = biological target: Nucleoprotein (Lymphocytic choriomeningitis virus (strain Armstrong)) (UniProt P09992); assay: qHTS for Inhibitors of the Functional Ribonucleoprotein Complex (vRNP) of Lymphocytic Choriomeningitis Arenaviruses (LCMV): LCMV Primary Screen - GLuc reporter signal (AID 1347086; calls by dose curve; further: series mostly up to about 57 µM; nearly all actives have a fitted effect of over 70% in size)
# Chain of Nucleoprotein (Lymphocytic choriomeningitis virus (strain Armstrong)) (P09992 whole entry, looked up): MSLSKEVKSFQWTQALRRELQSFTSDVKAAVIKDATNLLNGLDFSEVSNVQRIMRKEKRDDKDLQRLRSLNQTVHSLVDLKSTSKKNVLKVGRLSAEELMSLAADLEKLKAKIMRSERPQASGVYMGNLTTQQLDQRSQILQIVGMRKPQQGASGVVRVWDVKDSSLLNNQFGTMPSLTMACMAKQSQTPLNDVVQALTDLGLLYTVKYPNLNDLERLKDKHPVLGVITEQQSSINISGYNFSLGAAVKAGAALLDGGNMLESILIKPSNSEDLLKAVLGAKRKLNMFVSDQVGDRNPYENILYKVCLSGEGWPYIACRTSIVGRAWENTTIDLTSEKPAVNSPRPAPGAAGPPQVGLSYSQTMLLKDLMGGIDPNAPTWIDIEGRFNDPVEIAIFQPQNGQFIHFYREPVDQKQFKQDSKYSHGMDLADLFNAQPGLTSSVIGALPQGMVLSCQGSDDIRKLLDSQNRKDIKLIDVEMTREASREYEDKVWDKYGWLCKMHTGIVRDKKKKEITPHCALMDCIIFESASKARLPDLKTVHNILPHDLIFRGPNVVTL
# [6] = qHTS of pediatric cancer cell lines to identify multiple opportunities for drug repurposing: Primary screen for TC32 cells (AID 1347089); further: nearly all actives have a fitted effect of over 60% in size
# In short: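 Measured quantity: luminescence from CellTiter-Glo, reflecting metabolically active TC32 cells following 48 h of compound. Curves came straight from multi-point titrations, with 8 or 11 points in primary and 11 in confirmatory screening.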
# [7] = qHTS of pediatric cancer cell lines to identify multiple opportunities for drug repurposing: Primary screen for DAOY cells (AID 1347090); further: nearly all actives have a fitted effect of over 55% in size; further: potency means the concentration at half of the fitted maximal effect
# In short: (§1)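 Eight- or eleven-point concentration series, 48 h treatment at 37 degrees C in growth media; readout CellTiter-Glo luminescence. Potency and efficacy were taken from the concentration-response curves.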
# [8] = qHTS of pediatric cancer cell lines to identify multiple opportunities for drug repurposing: Primary screen for SJ-GBM2 cells (AID 1347091)
# In short: as §1
# [9] = qHTS of pediatric cancer cell lines to identify multiple opportunities for drug repurposing: Primary screen for A673 cells (AID 1347092); further: nearly all actives have a fitted effect of over 45% in size
# In short: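 Cells are plated, rested 5 h, dosed by pintool, incubated 48 h, then lysed with CellTiter-Glo and read by luminescence. DMSO is the neutral control; bortezomib at 2.3 uM final is the positive control.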
# [10] = qHTS of pediatric cancer cell lines to identify multiple opportunities for drug repurposing: Primary screen for BT-37 cells (AID 1347094); further: series mostly up to about 57 µM
# In short: (§2)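 Following a 5-hour attachment period, cells at 500-1,000/well received compounds and were cultured for 48 hours. CellTiter-Glo was added and luminescence read to estimate viable, metabolically active cells.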
# [11] = qHTS of pediatric cancer cell lines to identify multiple opportunities for drug repurposing: Primary screen for NB-EBc1 cells (AID 1347095)
# In short: as §2
# [12] = P-glycoprotein substrates identified in KB-8-5-11 adenocarcinoma cell line, qHTS therapeutic library screen (AID 1346987); further: nearly all actives have a fitted effect of over 65% in size; further: potency means the concentration at half of the fitted maximal effect
# In short: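 P-gp-mediated resistance screen: KB-8-5-11 cells treated 72 h with compounds in dose-response. CellTiter-Glo viability.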
# [13] = qHTS of pediatric cancer cell lines to identify multiple opportunities for drug repurposing: Primary screen for SK-N-MC cells (AID 1347093); further: series mostly up to about 46 µM
# In short: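 Metabolically active cells were quantified by ATP-dependent luminescence (CellTiter-Glo, 15 min at room temperature) following 48 h treatment. Cells had been plated at 500-1,000 per well and settled for 5 h beforehand.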
Structure (SMILES),outcome [1],Potency [2],Potency [3],Potency [4],Potency [5],Potency [6],Potency [7],Potency [8],Potency [9],Potency [10],Potency [11],Potency [12],Potency [13]
O=c1[nH]c2ccccc2n1C1CCNCC1,inactive,inactive,inactive,inactive,inactive,inactive,inactive,inactive,inactive,inactive,inactive,,
CN[C@@H](C)Cc1ccccc1,,inactive,inactive,inactive,inactive,,,,,,,inactive,
COc1cccc([C@@]2(O)CCCC[C@@H]2CN(C)C)c1,,inactive,inactive,inactive,inactive,inactive,inactive,inactive,inactive,inactive,inactive,inactive,inactive
COc1cccc(C(=O)CCN[C@@H](C)[C@H](O)c2ccccc2)c1,inactive,inactive,inactive,inactive,inactive,inactive,26.6 µM (active),inactive,,inactive,,inactive,
C[C@@H](N)[C@@H](O)c1ccccc1,inactive,inactive,inactive,inactive,inactive,inactive,inactive,inactive,inactive,inactive,inactive,inactive,
Clc1cccc(SC2CCNCC2)n1,inactive,inactive,inactive,inactive,inactive,inactive,inactive,inactive,inactive,inactive,inactive,,
CC(Cc1ccccc1)NCCn1cnc2c1c(=O)n(C)c(=O)n2C (stereo not drawn),inactive,inactive,inactive,inactive,inactive,inactive,inactive,inactive,inactive,inactive,inactive,,
CCC(CC)(CNC(=O)CCCO)c1cccc(OC)c1,inactive,inactive,inactive,inactive,inactive,inactive,inactive,inactive,inactive,inactive,inactive,,inactive
COc1ccc2c3c1O[C@H]1[C@H](O)CC[C@H]4[C@@H](C2)N(C)CC[C@@]341,inactive,inactive,inactive,inactive,inactive,inactive,inactive,inactive,inactive,inactive,inactive,inactive,
CN(C)CCc1c[nH]c2cccc(OP(=O)(O)O)c12,inactive,inactive,inactive,inactive,inactive,inactive,inactive,inactive,inactive,inactive,inactive,,
Clc1ccccc1N1CCNCC1,inactive,inactive,inactive,inactive,inactive,inactive,inactive,inactive,inactive,inactive,inactive,,inactive
C[C@]12CCC(=O)C=C1CC[C@@H]1[C@@H]2CC[C@]2(C)C(=O)CC[C@@H]12,inactive,inactive,inactive,inactive,inactive,inactive,inactive,inactive,inactive,inactive,inactive,,
COC1CC(=C(c2cccs2)c2cccs2)C[N+](C)(C)C1 (stereo not drawn),inactive,inactive,inactive,inactive,inactive,inactive,inactive,inactive,,inactive,inactive,inactive,
NNc1ccccc1,inactive,inactive,inactive,inactive,inactive,inactive,inactive,inactive,inactive,inactive,inactive,inactive,
CN1CC[C@]23c4c5ccc(O)c4O[C@H]2[C@@H](O)C=C[C@H]3[C@H]1C5,inactive,inactive,inactive,inactive,inactive,inactive,inactive,inactive,,inactive,inactive,inactive,
CCN(CCO)CCn1c(Cc2ccccc2)nc2c1c(=O)n(C)c(=O)n2C,inactive,inactive,inactive,inactive,inactive,inactive,inactive,inactive,inactive,inactive,inactive,,
CCCOC(=O)c1cncn1C(C)c1ccccc1 (stereo not drawn),inactive,inactive,inactive,inactive,inactive,inactive,inactive,inactive,inactive,inactive,inactive,,
CCCCCCCCCC(=O)O[C@H]1CC[C@H]2[C@@H]3CCC4=CC(=O)CC[C@@H]4[C@H]3CC[C@]12C,inactive,inactive,inactive,inactive,inactive,,inactive,inactive,inactive,inactive,inactive,6.51 µM (active),inactive
